Screens deposited in PubChem BioAssay by National Center for Advancing Translational Sciences (NCATS).
Most compounds without a hit are left out; they make up all but 19% or so of the library.
HT1080 IDH1KD tx – qHTS for induction of synthetic lethality in tumor cells producing 2HG: qHTS for the HT-1080-IDH1KD cell line; Potency, µM (top dose mostly 46.1 µM), inactives show top-dose activity, negative = toxicity, most hits filed as cytotoxic; AID 686971, 2013; actives 2% (n = 360,000); HT-1080 IDH1 knockdown viability, ATP luminescence, 48 h;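 also: potency is read from the fitted curve at half-maximal effect; 0% = DMSO wells and -100% = cell-free medium wells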
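Using the IDH1-knockdown HT-1080 line run in the same batch and compound series as the NT line, viability after 48 h at 37 °C was determined by CellTiter-Glo luminescence and expressed as % activity.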
DT40 TDP1 no CPT – qHTS for Inhibitors of human tyrosyl-DNA phosphodiesterase 1 (TDP1): qHTS in cells in absence of CPT; DT40 Tdp1-/- hTDP1 cells, no CPT, ATP luminescence, 48 h; Potency, µM (top dose mostly 46.2 µM), for the others: at the highest dose activity change, negative = growth inhibition, actives largely listed as inhibitors; actives 15% (n = 420,000); AID 686978, 2013; also: potency is read from the fitted curve at half-maximal effect; nearly all actives have a fitted effect of over 55% in size
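Luminescent ATP content (CellTiter-Glo) served as the growth readout. Knockout chicken DT40 cells expressing human TDP1 were exposed to compounds without camptothecin for a minimum 48 hr at 37 °C.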
HT1080NT lethal – qHTS for induction of synthetic lethality in tumor cells producing 2HG: qHTS for the HT-1080-NT fibrosarcoma cell line | HT-1080-NT fibrosarcoma viability, CellTiter-Glo ATP luminescence, 48 h | Potency, µM (top dose mostly 46.1 µM), inactives show at the top dose activity, negative = less viability, actives largely listed as cytotoxic | actives 1.6% (n = 360,000);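 also: NT is the 2HG producing partner of a matched IDH1 knockdown line; potency is read from the fitted curve at half-maximal effect; 0% = DMSO-treated cells and -100% = media-only wells without cells; nearly all actives have a fitted effect of over 55% in size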
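A 48-hour cytotoxicity screen used HT-1080-NT cells plated 2 hours before compound delivery. ATP-based CellTiter-Glo luminescence measured viability, normalized to DMSO and no-cell controls.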
DT40 TDP1 CPT – qHTS for Inhibitors of human tyrosyl-DNA phosphodiesterase 1 (TDP1): qHTS in cells in presence of CPT | actives 12% (n = 420,000) | AID 686979, 2013 | Potency, µM (top dose mostly 46.2 µM), for inactives: at the top dose activity change, negative = growth inhibition, actives largely listed as inhibitors | chicken DT40 Tdp1-/-;hTDP1 cells + 20 nM CPT, ATP luminescence, 48 h; also: potency is read from the fitted curve at half-maximal effect; nearly all actives have a fitted effect of over 55% in size
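Cell growth measured by CellTiter-Glo luminescence after a minimum 48 h, 37 C compound exposure with 20 nM CPT in Tdp1-knockout DT40 cells stably expressing hTDP1, seeded 400/well; qHTS titration format.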
IL-1B inflam inh – qHTS for Inhibitors of Inflammasome Signaling: IL-1-beta AlphaLISA Primary Screen; THP-1 LPS/ATP IL-1B secretion, AlphaLISA, 16 h; active compounds read low; activity change, % at 57.5 µM; actives 4.7% (n = 360,000); in the data active = activity change below about -50%; inconclusive = mostly about -30% to -49%
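THP-1 cells pretreated 1 hr with compounds (up to 57.5 uM final), then stimulated with LPS (250 ng/mL final) plus ATP (1.25 mM final); secreted IL-1B measured by AlphaLISA after 16 hr, decreased signal indicating inhibition.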
An asterisk follows results filed as active; i = inactive; ? = inconclusive; · = not tested or not shown; [ ] = dose if it differs, or a comment. Unless noted, calls follow the shape of the dose curve; as a rule, active = well fitted curve in the direction sought with a large enough effect; inconclusive = small, poorly fitted or top-dose-only effect, or another doubt; inactive = no such curve, though single readings can be large; an effect the other way counts as inactive or inconclusive. Unless noted, % is scaled to controls: 0 for no effect and ±100 for the full control effect.

SMILES	HT1080 IDH1KD tx	DT40 TDP1 no CPT	HT1080NT lethal	DT40 TDP1 CPT	IL-1B inflam inh
Cc1ccccc1CCN1CCCC(CN(C)CC(C)(C)C)C1 (stereo not given)	4%	?	0%	7%	10
COc1ccccc1NS(=O)(=O)c1cc(NC(=O)Nc2ccccc2)ccc1N1CCCCC1	7%	18µM*	4%	18µM*	12
Fc1cccc(Cl)c1Cn1ncc2ccccc21	0%	20%	10%	-3%	27
Cc1ccc(-c2nn3c(-c4ccco4)nnc3c3ccccc23)cc1S(=O)(=O)NCC1CCCO1 (stereo not given)	1%	5.8µM*	2%	?	-26
COc1ccc(-c2cc(C(=O)Nc3c(C(=O)c4ccc(C)c(F)c4)oc4ccccc34)no2)cc1	·	-13%	·	-9%	·
Cc1nc2ccc(NC(=O)CSc3ccccc3)cc2s1	4%	?	4%[9.24 µM]	?	5
O=C(CSc1nc2ccccc2s1)N1c2ccccc2Sc2ccc(C(F)(F)F)cc21	-13%	15µM*	-2%	?	29
CC(=O)N[C@@H](CC(C)C)C(=O)O	·	-1%	·	-6%	·
Clc1cccc(CNc2ccn3nc(-c4ccccc4Cl)cc3n2)c1	?	?	?	?	-73*
CCc1ccccc1NC(=O)CSc1nc2n[nH]c(C)c2c(=N)n1-c1cccc(OC)c1	?	23µM*	-29%	16µM*	-6
COc1ccccc1N(CC(=O)N1CCN(c2ccccc2)CC1)S(=O)(=O)c1ccc(C)cc1	-1%	?	5%	18µM*	-8
COc1ccc(Nc2c(-c3ccccn3)nc3ccc(Cl)cn23)cc1	·	1.6µM*	·	12µM*	·
COc1cccc(-n2nnc3c(=O)n(Cc4cccc(F)c4)cnc32)c1	1%	-8%	-19%	?	-55*
O=[N+]([O-])c1ccc2c(c1)C=C1CCCCC1(N1CCCC1)O2 (stereo not given)	3%	-22%	4%	-30%	15
CCCN1C(=O)c2ccccc2NC1c1ccc(Br)cc1 (stereo not given)	-4%	?	?	-5%	-51*
CC1=C(C)/C(=N/OC(=O)c2cccc([N+](=O)[O-])c2)C=CC1=O	18µM*	21µM*	?	21µM*	-4
CN(C)CCN(Cc1ccccc1)S(=O)(=O)c1ccc(-c2cc(C(F)(F)F)on2)s1	·	12µM*	·	15µM*	·
Cc1ccc(S(=O)(=O)Nc2cccc3cccnc23)cc1	-20%	21µM*	-2%	?	-97*
COc1ccc(C(=O)O/N=C(\N)c2ccccc2)cc1	?	-23%	?	-17%	-1
Cc1ccc(S(=O)(=O)N2CCN(c3ccccc3)CC2)cc1C(N)=O	-2%	-15%	15%	-22%	-11
COc1ccccc1N1C(=O)N(CC(=O)C(C)(C)C)c2ccccc2S1(=O)=O	6%	?	16%	-22%	6
CCc1ccc([C@@H]2CC=C(C(=O)O)CN2S(=O)(=O)c2ccc(C)cc2)cc1	9%	-22%	2%	-1%	13
Cc1ccc(C)c(OCC(=O)NC2CCCCCC2)c1	-24%	?	-12%	-28%	-66*
CC(=O)c1ccc(Nc2nc(N3CCOCC3)nc(N3CCOCC3)n2)cc1	11%	-20%	14%	?	-54*
O=C(CSc1nnc(COc2ccc(Br)cc2)o1)N1CCOCC1	-14%	18µM*	21%	-33%	42
SMILES	HT1080 IDH1KD tx	DT40 TDP1 no CPT	HT1080NT lethal	DT40 TDP1 CPT	IL-1B inflam inh
Cc1c(C(=O)N2CCOCC2)sc(NC(=O)Cc2ccccc2)c1C#N	3%	-5%	10%	2%	2
CCOc1ccc(NC(=O)CSC2=NN3CCCC(=O)N=C3S2)cc1	-8%	?	4%	?	29
COc1ccc(CNC(=O)c2ccc3c(c2)N(Cc2ccccc2F)C(=O)c2ccccc2S3(=O)=O)cc1	·	-17%	·	-11%	·
CCc1cccc(C)c1NC(=O)c1cc(S(=O)(=O)NCc2ccccc2Cl)ccc1F	·	26µM*	·	21µM*	·
O=C(NCc1ccccc1Cl)c1ccc2c(c1)N(Cc1ccccc1)CCS2	·	18µM*	·	13µM*	·
COc1cccc(/C=C/C(=O)Nc2ccc3nc4n(c(=O)c3c2)CCCC4)c1OC	?	18µM*	?	21µM*	-10
CCOc1ccc(C(=O)NC(=S)Nc2ncccc2C)cc1[N+](=O)[O-]	2%	?	3%	?	31
CCn1cc(CNC(=O)c2cc(-c3ccccc3OC)nc3ccccc23)c(C)n1	-1%	15µM*	-10%	?	-11
O=C(Nc1ccccc1Oc1cccnc1)C1CCCN(Cc2cccc(Cl)c2)C1 (stereo not given)	-5%	-16%	-12%	-30%	-9
CCCCN(C)Cc1c(C)[nH]c2c(ccc3ccccc32)c1=O	4%	1%	-7%	-2%	9
Cn1c(CC(=O)Nc2ccccc2Cl)nnc1SCC(=O)NC1CCCCC1	11%	-2%	0%	?	-5
COc1ccc(C(O)(C(C)C)C(CN2CCOCC2)c2ccccc2)cc1 (stereo not given)	3%	?	4%	?	13
CCCCCC1(C)NC(=S)N(c2ccccc2)N1 (stereo not given)	?	-9%	?	12%	13
Cn1c(SCC(=O)Nc2ccccc2F)nnc1C1CCCCC1	30%	0%	10%	5%	i
CCCNC(=O)C1=CC(c2ccc3c(c2)OCO3)=NS(=O)(=O)N1C	·	-22%	·	0%	·
CCOc1ccc(CCN2C(=S)N([C@@H](Cc3ccc(O)cc3)CN3CCC[C@@H]3CN3C(=S)NC[C@@H]3Cc3ccccc3)C[C@@H]2Cc2ccccc2)cc1	-6%	?	-6%	?	-18
CC12CCC(=O)N1C(C(=O)NCCN1C(=O)S/C(=C\c3ccccc3Cl)C1=O)CS2 (stereo not given)	-2%	?	-1%	-25%	-12
